Data on seven compounds can be found in ChEMBL document CHEMBL1961873, “Compounds: GSK PKIS; Assays: Nanosyn kinase panel” (2012).

Usually inhibition stands for the change of the read-out against control, counted positive when it falls.

In assay [1] the target is T1, 3-phosphoinositide-dependent protein kinase 1 (Homo sapiens) (UniProt O15530).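 Also: values are mean inhibition of PDK1.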
T1 sequence (whole entry): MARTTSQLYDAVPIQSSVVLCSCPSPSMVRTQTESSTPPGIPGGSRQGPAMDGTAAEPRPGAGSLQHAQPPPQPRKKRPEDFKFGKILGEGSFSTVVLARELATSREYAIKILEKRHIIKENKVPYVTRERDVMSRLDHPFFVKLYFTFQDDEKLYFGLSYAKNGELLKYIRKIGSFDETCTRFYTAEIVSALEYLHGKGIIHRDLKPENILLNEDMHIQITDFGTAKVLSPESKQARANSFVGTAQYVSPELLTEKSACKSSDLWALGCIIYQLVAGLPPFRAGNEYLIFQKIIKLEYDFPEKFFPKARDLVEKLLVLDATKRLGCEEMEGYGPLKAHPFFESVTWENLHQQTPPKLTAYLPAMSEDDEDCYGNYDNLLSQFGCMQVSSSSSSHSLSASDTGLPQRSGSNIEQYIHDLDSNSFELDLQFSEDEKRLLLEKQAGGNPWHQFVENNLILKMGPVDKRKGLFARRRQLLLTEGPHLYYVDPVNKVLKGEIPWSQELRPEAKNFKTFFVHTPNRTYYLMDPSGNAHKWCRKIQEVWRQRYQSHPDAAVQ
The settings on record: at 0.1 µM.

Assay [2] has as its target cAMP-dependent protein kinase catalytic subunit alpha (Homo sapiens) (UniProt P17612). The note with it: at 0.1 µM.
Assay [3] has the same target. The settings on record: at 1 µM.
Assay [4] deals with Protein kinase C alpha type (Homo sapiens) (UniProt P17252). The note with it: at 0.1 µM.
The target is the same in assay [5]. The note with it: at 1 µM.
Assay [6] has as its target Protein kinase C beta type (Homo sapiens) (UniProt P05771). The settings on record: at 0.1 µM.
Assay [7] shares this target. The note with it: at 1 µM.
The target in assay [8] is Protein kinase C eta type (Homo sapiens) (UniProt P24723). The note with it: at 0.1 µM.
Chain of Protein kinase C eta type (Homo sapiens) (P24723 whole entry): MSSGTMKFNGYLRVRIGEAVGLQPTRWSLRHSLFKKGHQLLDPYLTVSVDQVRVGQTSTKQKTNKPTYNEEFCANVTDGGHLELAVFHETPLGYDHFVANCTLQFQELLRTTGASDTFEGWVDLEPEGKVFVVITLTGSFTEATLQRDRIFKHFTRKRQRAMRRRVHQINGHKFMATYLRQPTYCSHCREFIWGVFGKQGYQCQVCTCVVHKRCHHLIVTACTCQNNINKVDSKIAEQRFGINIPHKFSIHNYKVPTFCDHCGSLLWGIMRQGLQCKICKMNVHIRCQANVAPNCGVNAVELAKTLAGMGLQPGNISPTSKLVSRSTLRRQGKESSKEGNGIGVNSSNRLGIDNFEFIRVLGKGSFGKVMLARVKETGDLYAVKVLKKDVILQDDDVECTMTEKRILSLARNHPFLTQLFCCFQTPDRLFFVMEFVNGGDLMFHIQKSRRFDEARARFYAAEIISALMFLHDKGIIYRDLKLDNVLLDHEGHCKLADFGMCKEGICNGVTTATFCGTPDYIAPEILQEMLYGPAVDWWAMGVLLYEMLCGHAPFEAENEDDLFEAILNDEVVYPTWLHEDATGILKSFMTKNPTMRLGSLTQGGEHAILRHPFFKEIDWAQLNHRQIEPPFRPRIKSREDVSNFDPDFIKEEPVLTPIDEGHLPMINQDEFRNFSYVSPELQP
For assay [9] the target is unchanged. The note with it: at 1 µM.
Assay [10] concerns the target Protein kinase C gamma type (Homo sapiens) (UniProt P05129). The note with it: at 0.1 µM.
The target is the same in assay [11]. The settings on record: at 1 µM.
In assay [12] the target is T2, Protein kinase C iota type (Homo sapiens) (UniProt P41743).
T2 sequence (whole entry): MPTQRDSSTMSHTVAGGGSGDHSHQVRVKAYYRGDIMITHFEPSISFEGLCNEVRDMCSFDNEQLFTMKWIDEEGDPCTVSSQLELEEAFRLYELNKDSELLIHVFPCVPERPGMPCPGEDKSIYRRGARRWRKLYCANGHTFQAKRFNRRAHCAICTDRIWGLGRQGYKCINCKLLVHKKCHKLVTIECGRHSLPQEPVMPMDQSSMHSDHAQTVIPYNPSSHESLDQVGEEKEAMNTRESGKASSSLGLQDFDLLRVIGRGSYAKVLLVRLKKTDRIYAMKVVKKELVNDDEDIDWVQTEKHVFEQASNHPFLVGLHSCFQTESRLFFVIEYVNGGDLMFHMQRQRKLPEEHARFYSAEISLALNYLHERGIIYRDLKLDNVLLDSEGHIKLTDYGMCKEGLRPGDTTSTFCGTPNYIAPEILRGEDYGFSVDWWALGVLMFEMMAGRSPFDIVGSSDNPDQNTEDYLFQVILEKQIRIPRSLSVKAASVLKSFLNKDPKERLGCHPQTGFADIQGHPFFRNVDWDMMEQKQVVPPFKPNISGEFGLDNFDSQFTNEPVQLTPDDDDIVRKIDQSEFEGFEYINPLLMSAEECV
The note with it: at 0.1 µM.

Assay [13] deals with T2, Protein kinase C iota type (Homo sapiens). The settings on record: at 1 µM.
The target in assay [14] is Protein kinase C theta type (Homo sapiens) (UniProt Q04759). The settings on record: at 0.1 µM.
Chain of Protein kinase C theta type (Homo sapiens) (Q04759 whole entry, looked up): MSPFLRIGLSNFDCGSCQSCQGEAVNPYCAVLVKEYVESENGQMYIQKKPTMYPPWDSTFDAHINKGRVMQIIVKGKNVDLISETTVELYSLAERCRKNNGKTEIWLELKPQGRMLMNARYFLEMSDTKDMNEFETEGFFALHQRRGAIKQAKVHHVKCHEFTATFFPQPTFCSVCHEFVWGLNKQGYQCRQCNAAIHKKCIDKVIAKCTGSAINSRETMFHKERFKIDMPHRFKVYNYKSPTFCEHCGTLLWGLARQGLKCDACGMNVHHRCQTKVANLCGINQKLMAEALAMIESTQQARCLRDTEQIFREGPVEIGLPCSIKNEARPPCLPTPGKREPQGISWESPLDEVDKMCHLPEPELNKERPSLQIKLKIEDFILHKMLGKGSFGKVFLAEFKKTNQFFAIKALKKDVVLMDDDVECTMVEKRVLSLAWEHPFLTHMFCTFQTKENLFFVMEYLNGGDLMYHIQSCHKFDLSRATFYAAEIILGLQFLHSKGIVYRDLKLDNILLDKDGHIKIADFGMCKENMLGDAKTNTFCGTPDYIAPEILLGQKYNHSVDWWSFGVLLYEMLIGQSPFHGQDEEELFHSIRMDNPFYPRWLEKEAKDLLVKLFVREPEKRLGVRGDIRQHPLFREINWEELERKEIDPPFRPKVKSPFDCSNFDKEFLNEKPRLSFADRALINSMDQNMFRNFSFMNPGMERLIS
For assay [15] the target is unchanged. The settings on record: at 1 µM.
The target in assay [16] is Protein kinase C beta type (Homo sapiens) (UniProt P05771). The note with it: at 0.1 µM. The source holds these as a separate data set.
Chain of Protein kinase C beta type (Homo sapiens) (P05771 2-671 limits assumed): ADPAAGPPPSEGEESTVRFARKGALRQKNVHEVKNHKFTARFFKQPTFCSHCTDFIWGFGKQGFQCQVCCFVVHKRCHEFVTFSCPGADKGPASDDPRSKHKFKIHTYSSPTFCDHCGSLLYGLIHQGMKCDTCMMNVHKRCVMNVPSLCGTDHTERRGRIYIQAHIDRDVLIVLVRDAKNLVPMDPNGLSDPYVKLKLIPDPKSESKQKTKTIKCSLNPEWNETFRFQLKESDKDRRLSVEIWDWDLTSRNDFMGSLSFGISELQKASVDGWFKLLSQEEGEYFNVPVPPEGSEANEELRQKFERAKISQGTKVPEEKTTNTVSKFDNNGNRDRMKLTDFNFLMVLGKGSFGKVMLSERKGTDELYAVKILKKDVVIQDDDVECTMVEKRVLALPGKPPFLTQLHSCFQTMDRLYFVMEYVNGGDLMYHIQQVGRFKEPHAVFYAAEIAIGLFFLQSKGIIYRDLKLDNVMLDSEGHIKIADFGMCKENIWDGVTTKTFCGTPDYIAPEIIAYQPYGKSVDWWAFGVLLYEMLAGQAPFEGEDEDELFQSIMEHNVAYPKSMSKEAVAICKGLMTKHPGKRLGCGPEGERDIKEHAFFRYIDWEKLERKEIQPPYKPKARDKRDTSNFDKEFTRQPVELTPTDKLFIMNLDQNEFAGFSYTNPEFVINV
The target is the same in assay [17]. The settings on record: at 1 µM. This is another data set of the same source.
The target in assay [18] is T3, Serine/threonine-protein kinase D1 (Homo sapiens) (UniProt Q15139).
T3 sequence (whole entry): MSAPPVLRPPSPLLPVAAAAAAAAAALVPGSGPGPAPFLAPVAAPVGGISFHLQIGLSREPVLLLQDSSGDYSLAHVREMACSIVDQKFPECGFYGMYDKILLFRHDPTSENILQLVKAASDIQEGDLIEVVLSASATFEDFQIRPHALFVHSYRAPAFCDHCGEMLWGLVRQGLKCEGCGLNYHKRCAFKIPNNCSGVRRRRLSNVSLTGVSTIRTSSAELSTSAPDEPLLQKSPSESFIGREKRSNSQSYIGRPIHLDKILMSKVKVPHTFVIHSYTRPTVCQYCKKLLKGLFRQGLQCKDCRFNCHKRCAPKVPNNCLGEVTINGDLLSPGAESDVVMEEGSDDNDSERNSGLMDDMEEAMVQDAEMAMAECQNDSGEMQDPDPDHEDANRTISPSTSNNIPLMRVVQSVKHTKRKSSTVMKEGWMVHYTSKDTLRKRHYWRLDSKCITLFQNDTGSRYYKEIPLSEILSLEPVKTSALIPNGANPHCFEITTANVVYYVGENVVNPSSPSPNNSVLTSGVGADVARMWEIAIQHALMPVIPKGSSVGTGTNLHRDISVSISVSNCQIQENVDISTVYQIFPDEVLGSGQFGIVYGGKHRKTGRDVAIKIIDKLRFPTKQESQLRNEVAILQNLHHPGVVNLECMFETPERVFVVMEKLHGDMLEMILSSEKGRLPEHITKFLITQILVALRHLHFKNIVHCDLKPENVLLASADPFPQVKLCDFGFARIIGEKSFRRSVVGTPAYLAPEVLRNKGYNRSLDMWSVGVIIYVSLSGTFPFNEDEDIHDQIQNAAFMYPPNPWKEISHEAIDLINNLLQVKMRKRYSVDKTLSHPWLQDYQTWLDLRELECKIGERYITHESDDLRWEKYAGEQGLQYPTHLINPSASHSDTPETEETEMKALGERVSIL
The settings on record: at 0.1 µM.

Assay [19] addresses T3, Serine/threonine-protein kinase D1 (Homo sapiens). The settings on record: at 1 µM.
The target of assay [20] is T4, Serine/threonine-protein kinase D2 (Homo sapiens) (UniProt Q9BZL6).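 Also: reported percent inhibition values are means, part of the GSK PKIS kinase panel screen.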
T4 sequence (whole entry): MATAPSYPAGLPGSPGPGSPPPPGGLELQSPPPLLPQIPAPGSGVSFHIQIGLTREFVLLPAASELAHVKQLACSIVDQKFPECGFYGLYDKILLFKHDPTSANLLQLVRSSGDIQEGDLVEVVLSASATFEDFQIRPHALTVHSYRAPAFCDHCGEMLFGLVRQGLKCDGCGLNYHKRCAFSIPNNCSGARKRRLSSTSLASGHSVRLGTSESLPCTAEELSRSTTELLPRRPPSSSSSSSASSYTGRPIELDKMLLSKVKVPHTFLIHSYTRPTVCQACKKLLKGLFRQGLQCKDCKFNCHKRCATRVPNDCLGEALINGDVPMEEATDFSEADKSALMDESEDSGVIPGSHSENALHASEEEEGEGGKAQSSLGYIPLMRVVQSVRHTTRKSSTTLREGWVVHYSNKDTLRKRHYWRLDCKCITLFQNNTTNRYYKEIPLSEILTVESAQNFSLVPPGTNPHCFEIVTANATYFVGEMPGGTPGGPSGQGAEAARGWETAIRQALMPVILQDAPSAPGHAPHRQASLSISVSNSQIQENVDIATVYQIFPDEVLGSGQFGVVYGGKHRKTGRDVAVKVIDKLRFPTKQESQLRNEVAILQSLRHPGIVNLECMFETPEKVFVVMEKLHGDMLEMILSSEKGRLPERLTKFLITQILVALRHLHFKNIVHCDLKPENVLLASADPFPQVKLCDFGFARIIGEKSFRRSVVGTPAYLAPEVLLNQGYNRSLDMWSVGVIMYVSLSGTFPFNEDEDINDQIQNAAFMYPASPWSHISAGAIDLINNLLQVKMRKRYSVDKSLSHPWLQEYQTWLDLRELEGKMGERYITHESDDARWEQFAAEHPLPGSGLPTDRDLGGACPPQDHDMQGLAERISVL
The note with it: at 0.1 µM.

Turning to `CC(C)COC(=O)c1ccc2c(c1)/C(=C/Nc1ccc(S(N)(=O)=O)cc1)C(=O)N2`, the inhibition is 19.6% in [1]; 6.49% in assay [2]; 11.8% in [3]; 1.15% in assay [4]; 7.21% in [5]; 3.19% in [6]. The inhibition in [7] is 5.57%; in assay [8] it was -1.68%; in [9] it was 1.97%; in assay [10], -1.87%; in assay [11] it was 9.06%; in [12], -0.44%. Also, the inhibition was 1.73% in assay [13]; 2.36% in assay [14]; 7.78% in [15]; 3.37% in assay [16]; 6.47% in assay [17]; 4.18% in assay [18]. Also, the inhibition was determined as 56% in [19] and 4.41% in assay [20].
`COC(=O)Nc1nc2ccc(S(=O)(=O)c3ccc(NC(=O)Nc4cc(C(F)(F)F)ccc4F)cc3)cc2[nH]1`: the inhibition in assay [1] is 1.73%; in assay [2], 1.93%; in assay [3] it was 1.3%; in assay [4], 0.42%; in assay [5], -0.51%; in [6], 0.31%. The inhibition in assay [7] is 0.32%; in assay [8], 0.95%; in [9], 2.18%; in assay [10] it was 0.47%; in [11], 1.8%; in assay [12], 0.65%. In addition, the inhibition in [13] is 1.49%; in assay [14] it was 0.7%; in [15], -0.17%; in assay [16] it was 0.33%; in assay [17], 0.07%; in assay [18] it was 2.33%. Moreover, the inhibition in assay [19] came to 5.18%; in [20], 2.66%.
As to `COc1ccc(-c2nn3ncccc3c2-c2ccnc(Nc3ccc4c(c3)OCCO4)n2)cc1`, the inhibition in assay [1] is -0.83%; in assay [2], 0.73%; in assay [3] it was 2.32%; in assay [4], -1.17%; in assay [5], 0.51%; in [6], -1.85%. Besides, the inhibition is 3.69% in assay [7]; 1.65% in assay [8]; 2.32% in [9]; 0.61% in assay [10]; 3.96% in assay [11]; -0.29% in [12]. Moreover, the inhibition amounted to 0.67% in assay [13]; 0.69% in [14]; 2.58% in [15]; 1.22% in assay [16]; 7.32% in assay [17]; 3.21% in [18]. In addition, the inhibition amounted to 6.6% in assay [19] and 2.69% in [20].
With `COc1cc(Nc2nccc(Nc3ccc4c(C)n[nH]c4c3)n2)cc(OC)c1OC`, the inhibition came out at 2.76% in assay [1]; 2.38% in assay [2]; 14% in assay [3]; 1.29% in [4]; 10.2% in assay [5]; 1.4% in assay [6]. The inhibition was 1.99% in assay [7]; 3.09% in assay [8]; -1.03% in assay [9]; 3.2% in [10]; 5.39% in assay [11]; 1.08% in [12]. For the same compound, the inhibition in assay [13] is 3.92%; in assay [14], 1.17%; in [15], -0.29%; in [16] it was 2.72%; in assay [17], 6.67%; in assay [18], 2.61%. The inhibition in assay [19] was 2.11%; in assay [20], 1.03%.
In the case of `CCNC(=O)O[C@H]1CN[C@H](C#Cc2cc3ncnc(Nc4ccc(OCc5cccc(F)c5)c(Cl)c4)c3s2)C1`, the inhibition in [1] came out at 4.86%; in [2] it was 1.62%; in assay [3] it was 1.22%; in assay [4] it was 0.4%; in assay [5], 1.1%; in assay [6] it was 0.61%. For the same compound, the inhibition was -2.05% in [7]; 3.54% in [8]; -2.11% in [9]; -1.05% in [10]; 3.31% in [11]; 1.37% in assay [12]. The inhibition in assay [13] is 3.17%; in assay [14], 1.01%; in [15], 0.75%; in assay [16], -0.74%; in assay [17], 0.7%; in assay [18] it was 2.66%. The inhibition in assay [19] is 4.66%; in assay [20] it was 2.15%.
Take `CCn1c(-c2nonc2N)nc2c(C#CC(C)(C)O)nc(OC[C@H](N)c3ccccc3)cc21`: the inhibition in assay [1] was determined as 0.94%; in assay [2], 81.3%; in assay [3], 82.5%; in [4], 3.82%; in assay [5] it was 32.3%; in assay [6] it was 32.7%. Further, the inhibition in [7] was determined as 67.3%; in [8], 97.9%; in assay [9], 97.1%; in assay [10], 8.83%; in [11], 45.5%; in assay [12], 0.16%. For the same compound, the inhibition is 3.1% in [13]; 55.1% in [14]; 82.7% in assay [15]; 16.3% in assay [16]; 59.4% in [17]; 5.85% in [18]. Further, the inhibition in [19] came out at 29.9%; in assay [20], 5.65%.
In the case of `COC(=O)Nc1nc2ccc(Oc3ccc(NC(=O)Nc4cccc(Cl)c4)cc3)cc2[nH]1`, the inhibition in assay [1] was -0.86%; in assay [2] it was 2.12%; in [3], 0.79%; in assay [4], 0.15%; in assay [5] it was -0.86%; in assay [6] it was -1.37%. Moreover, the inhibition in assay [7] was -5.17%; in assay [8], 0.84%; in [9], -0.24%; in assay [10], 0.84%; in assay [11] it was -1.47%; in assay [12], 0.42%. Also, the inhibition in assay [13] was 0.23%; in assay [14], 0.36%; in [15], 0.17%; in [16], 0.5%; in [17], 0.57%; in assay [18], 2.7%. Further, the inhibition in [19] was determined as 3.03%; in assay [20], 1.6%.
